nsP2pro inh – CHIKV nsP2 protease inhibition, primary qHTS; FRET peptide cleavage, nsP2pro, fluorescence 1 h; Potency, µM (highest dose often 24.9 µM), without a hit: at the top dose activity change, negative = inhibition, actives largely listed as inhibitors; actives 1.1% (n = 31,000); also: nearly all actives have a fitted effect of over 60% in size
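FRET cleavage of 2.5 uM peptide 2 by 150 nM CHIKV protease domain at pH 8.0 (Tris, Tween 20). Compounds at 7 concentrations (up to 25 uM) preincubated 15 min. Fluorescence read after 1 h at room temperature.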
nsP2 cell sec – cell-based CHIKV nsP2 protease inhibition, secondary | cell-based CHIKV nsP2 protease reporter assay | Potency, µM (titrated, usually from 51.1 µM), for inactives: at the highest dose activity change, negative = inhibition, actives largely listed as inhibitors | AID 1964100 | actives 10% (n = 450) | shares compounds with nsP2pro inh; also: nearly all actives have a fitted effect of over 70% in size
CHIKV NSP2 FL – full-length CHIKV NSP2 protease inhibition, selectivity; actives 39% (n = 410); shares compounds with nsP2pro inh; Full-length CHIKV NSP2 protease enzymatic counterscreen; Potency, µM (titrated, usually from 50.7 µM), inactives show at the highest dose activity change, negative = inhibition, hits mostly inhibitors; also: nearly all actives have a fitted effect of over 65% in size
Furin counter – selectivity counter-screen for CHIKV nsP2 protease inhibitors: human furin. shares compounds with nsP2pro inh. actives 6% (n = 410). Recombinant human furin enzymatic counterscreen, fluorogenic substrate. AID 1964102. Potency, µM (highest dose often 50.6 µM), inactives show at the top dose activity change, negative = inhibition, actives largely listed as inhibitors
nsP2 NS23 pep – selectivity test for CHIKV nsP2 protease inhibitors: endogenous NS2/3 peptide; actives 34% (n = 410); AID 1964103; Purified CHIKV nsP2 protease, endogenous NS2/3 peptide cleavage; Potency, µM (highest dose often 51 µM), without a hit: at the highest dose activity change, negative = inhibition, usual class: inhibitors; shares compounds with nsP2pro inh; also: nearly all actives have a fitted effect of over 55% in size
Papain cs – selectivity counter-screen for CHIKV nsP2 protease inhibitors: papain; shares compounds with nsP2pro inh; purified papain protease activity, enzymatic inhibition; Potency, µM (doses to about 51 µM), for the others: at the top dose activity change, negative = inhibition, usual class: inhibitors; actives 5% (n = 410)
Target sequence (P00784 whole entry, looked up): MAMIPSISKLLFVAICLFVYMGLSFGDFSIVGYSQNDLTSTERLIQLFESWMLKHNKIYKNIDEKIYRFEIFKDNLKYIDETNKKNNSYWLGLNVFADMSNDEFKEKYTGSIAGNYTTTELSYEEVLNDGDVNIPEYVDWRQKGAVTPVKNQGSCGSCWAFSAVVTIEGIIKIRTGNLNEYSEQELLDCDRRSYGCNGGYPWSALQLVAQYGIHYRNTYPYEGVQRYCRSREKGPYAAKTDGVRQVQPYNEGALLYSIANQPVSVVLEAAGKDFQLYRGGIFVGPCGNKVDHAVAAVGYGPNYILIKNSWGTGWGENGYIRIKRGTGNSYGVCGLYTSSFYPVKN
nsP2pro confirm – CHIKV nsP2 protease inhibition, confirmatory qHTS; shares compounds with nsP2pro inh; CHIKV nsP2 protease enzymatic activity, qHTS; Potency, µM (highest dose often 25.5 µM), for the others: at the top dose activity change, negative = inhibition, hits mostly inhibitors; actives 43% (n = 410); also: nearly all actives have a fitted effect of over 75% in size
HCV NS3 4A cs – HCV NS3/4A protease inhibition, counterscreen; shares compounds with nsP2pro inh; HCV NS3/4A protease biochemical counterscreen; Potency, µM (top dose mostly 50.9 µM), hits mostly inhibitors; actives 20% (n = 410); AID 1964106; also: nearly all actives have a fitted effect of over 55% in size
* hit, by the source's call; i = inactive; ? = inconclusive; [ ] = another dose, or the depositor's remark. Many of the other results were omitted from the sample, so hits are more common in it than they were. Calls follow the shape of the full dose curve. % is scaled to controls: 0 for no effect and ±100 for the full control effect; potency is read from the fitted curve at half-maximal effect.

SMILES	nsP2pro inh	others
CCC(=O)O[C@@H]1[C@@H](C)O[C@@H](O[C@H]2[C@H](N(C)C)[C@@H](O)[C@H](O[C@H]3[C@@H](CC=O)C[C@@H](C)[C@@H](OC(C)=O)/C=C/C=C/C[C@@H](C)OC(=O)C[C@@H](OC(=O)CC)[C@@H]3OC)O[C@@H]2C)C[C@]1(C)OC(C)=O	26%
N#Cc1ccc(NC(=O)Nc2nnc(-c3ccncc3)s2)cc1Cl	3%
Cc1c(C(=O)OCC2CCCC2)[nH]c2c1C(=O)CC(c1ccco1)C2 (stereo not drawn)	4µM*	nsP2 cell sec=?;CHIKV NSP2 FL=-15%;Furin counter=-4%;nsP2 NS23 pep=-5%;Papain cs=-4%;nsP2pro confirm=8%;HCV NS3 4A cs=i
CN1CCN(c2ccc(NC(=O)c3cccs3)cn2)CC1	-10%
CCOc1ccc(/C=C/C(=O)Nc2sc3c(c2C(=O)OC)C(C(=O)OC)CC3)cc1 (stereo not drawn)	2.8µM*	nsP2 cell sec=-10%;CHIKV NSP2 FL=?;Furin counter=2%;nsP2 NS23 pep=4.7µM*;Papain cs=-2%;nsP2pro confirm=3.7µM*;HCV NS3 4A cs=i
Cc1cc(F)ccc1S(=O)(=O)Nc1cc2c(C(=O)O)c(C)oc2c2ccccc12	-25%
COc1ccc(OC)c(N2C(=O)C(Cl)=C(N3CCCCC3)C2=O)c1	?	nsP2 cell sec=-11%;CHIKV NSP2 FL=16µM*;Furin counter=-7%;nsP2 NS23 pep=?;Papain cs=-18%;nsP2pro confirm=7.1µM*;HCV NS3 4A cs=i
OCCc1ccc(O[C@@H]2O[C@H](CO)[C@@H](O)[C@H](O)[C@H]2O)cc1	-6%
CCOC(=O)C1=CN(CC(=O)Nc2ccccc2C(F)(F)F)S(=O)(=O)N=C1C	-7%
CN[C@H]1C[C@@H](N)[C@H](O)[C@@H](O[C@@H]2O[C@H](CO)[C@H](O)[C@@H]3OC4(O[C@H]23)O[C@H]([C@@H](N)CO)[C@H](O)[C@H](O)[C@H]4O)[C@@H]1O (stereo partly drawn)	31%
CCOC(=O)c1c(-c2ccc(C)cc2)csc1NC(=O)c1cc(-c2ccc(OC)cc2)on1	-20%
O=C(Cc1ccc(Cl)c(Cl)c1)Nc1ccc([S+](=O)([O-])Nc2ccccn2)cc1	-3%
CNc1ncc(C(=O)N2C[C@H]3COc4ccccc4C[C@@]3(C(=O)O)C2)cn1	-3%
CCCN1C(=O)CCc2cc(NC(=O)NCCCOCC)ccc21	-2%
Cc1cc(C)nc(NC(=S)N2CCN(c3ccc(Cl)cc3S(C)(=O)=O)CC2)c1	i
CC(C(=O)O)C1CCC2(C)C3C(=O)C=C4C(CCC(=O)C4(C)C)C3(C)CCC12C (stereo not drawn)	7%[10 µM]
Clc1ccccc1CSc1nnc(C2CCNCC2)o1	12%
O=C1c2c(O)cccc2Cc2cccc(O)c21	26%
Cc1cc(C)nc(NC(=S)N2CCN(c3cccc(OC(F)F)c3)CC2)c1	3%
C=C(C)C(=O)OC1CC2(C)OC(=CC2=O)C(=C)CC2OC(=O)C(COC)C12 (stereo not drawn)	4%
CC[C@H](C)/C=C(C)/C=C/C1=CC2=CC(=O)[C@]3(C)OC(=O)[C@@H](C(C)=O)[C@@H]3C2=CO1	?	nsP2 cell sec=2%[33.5 µM];CHIKV NSP2 FL=?;Furin counter=-22%[33.5 µM];nsP2 NS23 pep=?;Papain cs=41%[33.5 µM];nsP2pro confirm=?;HCV NS3 4A cs=i
CC(CO[C@@H]1O[C@H](COC(=O)/C=C/c2ccc(O)c(O)c2)[C@@H](O)[C@H](O)[C@H]1O)C1(O)COC(=O)C1 (stereo partly drawn)	?	nsP2 cell sec=2%[17.6 µM];CHIKV NSP2 FL=-14%[17.3 µM];Furin counter=-11%[17.3 µM];nsP2 NS23 pep=-13%[17.2 µM];Papain cs=-12%[17.2 µM];nsP2pro confirm=-26%[8.62 µM];HCV NS3 4A cs=i
NS(=O)(=O)c1ccc(-n2nc(C(F)(F)F)cc2-c2ccc(F)cc2)cc1	5%
CCCN1CC2(CCN(C)CC2)CC1C(=O)N(C)Cc1nnc(C)o1 (stereo not drawn)	-8%
CC(C)(O)c1ccc2c(c1)ncn2-c1cccc(-c2ccccc2C#N)c1	42%
SMILES	nsP2pro inh	others
O=C(O)c1ccc(-c2ccc3ncnc(NCC4CCCO4)c3c2)o1 (stereo not drawn)	4%
COc1ccc(CC(=O)Nc2sc3c(c2C(=O)Nc2ccccc2)CCCCC3)cc1	-11%
CCN1CCN(c2ncc3c(n2)CCN(Cc2ccc(Br)s2)C3)CC1	46%
CC1=CCC(O)C2(C)CCC3C(C)C(=O)OC3C12 (stereo not drawn)	-1%
CC1(C)C[C@H]1C(=O)N/C(=C\CCCCSC[C@@H](N)C(=O)O)C(=O)O	-2%
O=C(NCc1cccs1)c1cc2nc(-c3ccco3)cc(C(F)(F)Cl)n2n1	5.6µM*	nsP2 cell sec=14%;CHIKV NSP2 FL=-3%;Furin counter=-16%;nsP2 NS23 pep=-19%;Papain cs=-2%;nsP2pro confirm=-16%;HCV NS3 4A cs=i
Cc1c(P(=S)(c2ccccc2)c2ccccc2)c2ccccc2n1C(=O)NCc1ccccc1	-7%
Cc1cc(C)cc(-c2ccc(CN3CCCC(N[S+](C)(=O)[O-])C3)cc2)c1 (stereo not drawn)	i
Cn1cc(OCC(O)CNC(C)(C)C)c2ccccc2c1=O (stereo not drawn)	-5%
COc1ccc(N2CC3CCC(C2)N3CC2CCCC2)cc1	-15%[39.2 µM]
Cc1cnc(-c2ccccc2C(C)C)nc1NCC1CN(c2cccnc2)C1	-2%
COc1ccc(Oc2c(Cl)cnn(-c3cc(C)cc(C)c3)c2=O)cc1	0%
Cc1nc(CNc2ncnc3ccc(-c4sc(C)nc4C)cc23)cs1	-1%
C=C1C(=O)OC2C1C(O)CC1(C)C(O)CCC(C=O)C21 (stereo not drawn)	?	nsP2 cell sec=-6%;CHIKV NSP2 FL=-11%;Furin counter=-2%;nsP2 NS23 pep=-18%;Papain cs=-11%;nsP2pro confirm=-24%;HCV NS3 4A cs=i
N#Cc1c(N2C[C@@H]3NCCO[C@H]3C2)c(F)cc2c(=O)c(C(=O)O)cn(C3CC3)c12	6%
CC1=C2CC(=O)C(C)CC/C=C(\C)CC2(O)OC1=O (stereo not drawn)	-9%
Cc1cc(-c2ccccc2)nc2c(C(=O)Nc3ccc(Cl)c(Cl)c3)cnn12	-5%
COc1ccc(C(=O)N2CCC(c3ncc(C)n3C(C)C)C2)cc1 (stereo not drawn)	2%
O=S(=O)(Nc1ccc(O)c2ncccc12)c1ccccc1F	-29%
CCCCCCCC/C=C/CCCCCCCC(=O)O	-24%
NC(Cc1c[nH]c2ccc(O)cc12)C(=O)O (stereo not drawn)	?	nsP2 cell sec=8%;CHIKV NSP2 FL=6%;Furin counter=-11%;nsP2 NS23 pep=-19%;Papain cs=-8%;nsP2pro confirm=-26%;HCV NS3 4A cs=i
CCCCCn1cc(C(=O)c2cccc3ccccc23)c2ccccc21	-16%
